G9a inh – G9a (human) methyltransferase inhibition; Q96KQ7; G9a H3K9 monomethylation, AlphaScreen, 2 h; Potency, µM (doses to about 102 µM), without a hit: at the top dose activity, negative = inhibition, usual class: inhibitors; 8.8% of 350,000 active; AID 504332; further: on the % scale 0 is the no-effect control and ±100 the full control effect; nearly all actives have a fitted effect of over 75% in size
Target sequence (Q96KQ7 913-1193 limits assumed): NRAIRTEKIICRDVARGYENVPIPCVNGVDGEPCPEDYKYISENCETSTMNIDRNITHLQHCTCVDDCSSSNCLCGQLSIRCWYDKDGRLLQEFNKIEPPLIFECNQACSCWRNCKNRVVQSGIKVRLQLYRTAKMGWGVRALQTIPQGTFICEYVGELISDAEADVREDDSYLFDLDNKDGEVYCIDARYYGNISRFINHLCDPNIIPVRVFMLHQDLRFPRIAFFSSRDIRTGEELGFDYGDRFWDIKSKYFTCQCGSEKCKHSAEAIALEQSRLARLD
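G9a (20 nM) preincubated 15 min RT with compounds, then 500 nM biotinylated H3K9 peptide and 20 uM SAM added; 2 h RT reaction. Monomethyl-H3K9 product detected by AlphaScreen with anti-H3K9me1 antibody, streptavidin donor and anti-rabbit IgG acceptor beads.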
HP1b chromo inh – inhibitors of HP1-beta chromodomain binding to methylated histone tails; 0.56% of 390,000 active; Potency, µM (highest dose often 114 µM), for inactives: at the highest dose activity change, negative = inhibition, actives largely listed as inhibitors; AlphaScreen HP1-beta / biotin-H3K9me3 peptide binding; P83916; further: nearly all actives have a fitted effect of over 70% in size
Target sequence (P83916 whole entry, looked up): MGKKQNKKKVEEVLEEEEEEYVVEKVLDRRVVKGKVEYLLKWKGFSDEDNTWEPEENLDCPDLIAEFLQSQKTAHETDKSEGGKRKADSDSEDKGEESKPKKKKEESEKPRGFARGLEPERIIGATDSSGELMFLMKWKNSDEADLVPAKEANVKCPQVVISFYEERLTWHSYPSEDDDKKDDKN
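AlphaScreen: HP1-beta (50 nM) preformed 30 min with biotin-H3(1-18)K9me3 peptide (50 nM) in PBS pH 7.4, 0.01% Tween-20. Compound added for 30 min at RT, then streptavidin donor/nickel chelate acceptor beads (10 ug/mL) for 30 min.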
Sfp inh – inhibitors of Bacillus subtilis Sfp phosphopantetheinyl transferase | AID 1490 | Potency, µM, without a hit: largest response in the series, negative = inhibition, usual class: inhibitors | Q9F4F7 | 3.5% of 310,000 active | Biochemical Sfp PPTase activity, qHTS;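 further: the enzyme is Sfp with the accession as filed and its product quenches rhodamine fluorescence; 0% = enzyme reaction without inhibitor and -100% = no enzyme wells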
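Sfp 15 nM + cpd, 15 min RT; start w/ rhodamine-CoA 5 uM, BHQ-2-YbbR 12.5 uM (final); 50 mM Hepes pH 7.6, 10 mM MgCl2, 0.01% NP-40, 0.01% BSA; read 525/598 nm at 0 and 30 min.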
PLK1 PBD inh – blocks phosphopeptide binding to human PLK1 polo-box domain; 2.8% of 360,000 active; Potency, µM, without a hit: max response, negative = inhibition, most hits filed as inhibitors; Plk1 PBD binding of FITC phosphopeptide, fluorescence polarization; further: series mostly up to about 57 µM; on the % scale 0 is the no-effect control and ±100 the full control effect; nearly all actives have a fitted effect of over 65% in size
BAZ2B inh – blocks human BAZ2B. Potency, µM (titrated, usually from 114 µM), for the others: at the highest dose activity change, negative = inhibition, actives largely listed as inhibitors. AID 504333. AlphaScreen BAZ2B-H3K14Ac peptide displacement. 4.4% of 360,000 active; further: on the % scale 0 is the no-effect control and ±100 the full control effect; nearly all actives have a fitted effect of over 60% in size
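AlphaScreen displacement: compounds (up to 110uM) incubated 30 min at room temperature with a preformed 50 nM BAZ2B/50 nM biotinylated H3K14Ac peptide complex in PBS pH 7.4 with Tween-20. Donor and acceptor beads at 10 ug/mL final added, 20 min light-protected before reading.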
JMJD2A Tudor inh – JMJD2A Tudor domain (human) inhibition | O75164 | Potency, µM (doses to about 114 µM), without a hit: at the highest dose activity change, negative = inhibition, most hits filed as inhibitors | AlphaScreen JMJD2A-Tudor / H3K4me3 peptide binding | 4.4% of 390,000 active; further: on the % scale 0 is the no-effect control and ±100 the full control effect; nearly all actives have a fitted effect of over 50% in size
Starred values were filed as active, the others as inactive; ? = inconclusive; . = no result given; [ ] = dose if it differs, or a comment. Hits are enriched below; roughly 12% of the tested compounds scored in any of these assays. The call rests on the fitted dose curve; in most records, active means well fitted curve in the direction sought with a large enough effect; inconclusive means small, poorly fitted or top-dose-only effect, or another doubt; inactive means no such curve, though single readings can be large; an effect the other way counts as inactive or inconclusive. Potency means the concentration at half of the fitted maximal effect.

SMILES	G9a inh	HP1b chromo inh	Sfp inh	PLK1 PBD inh	BAZ2B inh	JMJD2A Tudor inh
Cc1cc2c(cc1S(=O)(=O)NCc1ccc(F)cc1)OCC(=O)N2	-42%[59 µM]	20%	.	.	-27%	-23%
COc1ccc2c(c1)c(CC(=O)Nc1cccc(S(N)(=O)=O)c1)c(C)n2C(=O)c1ccc(Cl)cc1	0%[12.7 µM]	-2%	?	-20%	-21%	-11%
c1ccc(CSc2ccc(-c3cccs3)nn2)nc1	16µM*	27%	-5%	?	-7%	2%
O=C(CSc1nnc(CNC(=O)c2c(F)cccc2F)o1)NCc1ccco1	.	7%	11%	-14%	71µM*	-23%
O=C(COC(=O)c1cc([N+](=O)[O-])ccc1N1CCOCC1)Nc1ccc(Cl)cn1	-15%	-9%	8%	-6%	-33%	?
Cc1nn(C)c2c1c(-c1ccccc1)cc(=O)n2Cc1ccccc1C#N	-19%[59 µM]	167%	.	.	2%	11%
Cc1cn([C@@H]2C[C@H](N=[N+]=N)[C@H](CO)O2)c(=O)[nH]c1=O	13%[21.5 µM]	.	10%	.	.	.
COc1ccccc1CN1CC2(CCN(C(=O)c3cccc(F)c3)CC2)C1	0%[12.7 µM]	.	9%	.	.	.
Cc1ccc(Cl)cc1NC(=O)Cn1c(C)csc1=O	6%[12.7 µM]	19%	.	-4%	8%	0%
COc1ccc2c(c1)O[C@@H](c1cccc(C(F)(F)F)c1)[C@H](OC(=O)N[C@H](C)C1CCCCC1)C2=O	.	.	2%	.	.	.
Cc1ccc(NC(=S)N/N=C/c2c(C)[nH]c3ccccc23)cc1	50µM*	?	19%	0%	45µM*	45µM*
COCCn1nnnc1C(c1cc2cc(C)ccc2[nH]c1=O)N1CCCCCC1 (centres undefined)	4.5µM*	24%	50µM*	-18%	-4%	-19%
C[N+](C)=C1SCC(C)(/C=N/O)S1 (centres undefined)	17%	61%	?	-10%	4%	-13%
COc1ccccc1CC(=O)Nc1ccc2c(C)cc(=O)oc2c1	71µM*	-4%	12%	-26%	-3%	-5%
CCN(CC)P(=O)(Nc1ccc(C)cc1Br)c1ccc(N(C)C)cc1NC(=O)c1ccco1 (centres undefined)	40µM*	?	-28%	-14%	?	40µM*
Cc1ccc(NCc2nc3ccccc3n2CCOc2ccccc2)cc1	2.2µM*	-23%	?	-15%	22µM*	16µM*
COc1ccc(-c2csc(Nc3ncccc3C)n2)cc1OC	?	-4%	-11%	-1%	?	?
CC1CCc2c(sc(NC(=O)CSc3ncnc4c3cnn4-c3ccccc3Cl)c2C#N)C1 (centres undefined)	-25%[12.7 µM]	20%	8%	-2%	9%[57.1 µM]	-12%
Cc1ccc(C(=O)Nc2nc3nc(-c4ccccc4)cc(=O)n3[nH]2)cc1	?	64%	13%	-15%	?	-2%
O=C(CSc1nnc(-c2ccc(O)cc2)n1Cc1ccco1)c1ccccc1	50µM*	52%	?	-9%	-9%	-10%
COc1ccc(-n2c(O)c(/C=N/n3cnnc3)c3ccccc3c2=O)cc1	50µM*	15%	5%	-7%	56µM*	45µM*
Cc1ccc(-n2c(SCC(=O)NC3CCS(=O)(=O)C3)nc3ccccc3c2=O)c(C)c1 (centres undefined)	.	.	.	-1%	.	.
C#CCOCCOCCOCCNc1nc(N2CCN(C(=O)CCCCCCCCCCNC(=O)[C@H]([C@@H](C)CC)n3cc(CCCCCN)nn3)CC2)nc(N2CCN(C(=O)CCCCCCCCCCNC(=O)[C@H](CCCCN)n3cc(CCCC(=O)O)nn3)CC2)n1	3%[2.33 µM]	11%	.	2%	?	?
CC1CC(CC(=O)NNc2nc(-c3ccccc3)cs2)C(=O)O1 (centres undefined)	3%	55%	-30%	0%	-11%	0%
CCn1c(/C=C2\C(=O)N(C(C)C)c3ccccc32)nc2ccccc2c1=O	3%[12.7 µM]	-23%	-14%	0%	40µM*	-7%[11.4 µM]
SMILES	G9a inh	HP1b chromo inh	Sfp inh	PLK1 PBD inh	BAZ2B inh	JMJD2A Tudor inh
CC(=O)Nc1ccc(S(=O)(=O)NCCc2cn3nc(C)c(C)nc3n2)cc1	8.9µM*	55%	13%	8%	-14%	13%
CCOC(=O)c1cnc(-n2nc(C)cc2C)nc1NC	45µM*	15%	?	-5%	3%	-34%
NC(=O)COC(=O)c1ccc2c(c1)S(=O)(=O)c1ccccc1C2=O	-17%	7%	-3%	-3%	3%	-8%
CCN(CC)CCOC(c1ccccc1)c1ccc(C)cc1 (centres undefined)	-34%[59 µM]	13%	-3%	-14%	-9%	-8%
CC(=O)NC(C(=O)c1ccccc1)C(=O)c1ccccc1	50µM*	46%	9%	-1%	-2%	3%
CCN1CCN(c2ccc(N=Cc3ccc(O)cc3O)cc2)CC1	.	?	-2%	1%	32µM*	?
CCOC(=O)CNC(=O)CSc1nnc(SCC(=O)NCC(=O)OCC)s1	18µM*	27%	?	-10%	-1%	6%
O=C(/C=C/Nc1ccc(F)c(F)c1)c1cccs1	45µM*	31%	-10%	-22%	1%	-19%
O=C(Nc1cccc(NC(=O)c2ccccc2)n1)c1ccccc1	3%	45%	-6%	-4%	-25%	-8%
Cc1ccccc1/C=N/n1c(-c2ccccn2)n[nH]c1=S	0.89µM*	-16%	35µM*	-17%	8.9µM*	3.2µM*
S=c1[nH]nc(-c2ccccn2)n1/N=C/c1ccccc1	?	-3%	40µM*	-11%	11µM*	2.8µM*
O=C(CN1C(=O)c2ccccc2C1=O)Nc1ccc(Cl)cn1	?	-4%	12%	27µM*	1%	-20%[11.4 µM]
CC1(C)Cc2c(cnn2-c2ccccc2)C(NC(=O)CCN2CCCC2=O)C1 (centres undefined)	17%	40%	21%	2%	-1%	-17%
COc1ccc(CCNC(=O)c2nc(SCc3ccc(C)cc3)ncc2Cl)cc1OC	7%[59 µM]	32%	.	.	-3%	-18%
Cc1ccc(CNC(=O)c2cc3c(-c4ccc(Cl)cc4)nn(C)c3s2)o1	50µM*	31%	?	-9%	0%	-12%

Screening data as filed in PubChem.
